# Measured values reported in PubChem BioAssay (NCI).
# The panel holds about 83,000 compounds, 20% with a hit somewhere; the sample as a whole holds those more often.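 The endpoint reported here, percent growth, reads 100 for growth as untreated, 0 for no net growth and -100 for all cells dead.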 The source made the active and inactive calls. Rule for the calls: active = growth percent below 10; inactive = the rest.
# What was measured:
# Test in all cases: NCI-60 one-dose screen, 48 h (100 = growth as untreated, 0 = no growth, -100 = all killed)
# Settings in all cases: 10 µM unless noted
# [1] = system: BT-549 breast
# [2] = system: MDA-MB-435 melanoma
# [3] = system: SW-620 colon
# [4] = system: MCF7 breast
# [5] = system: HCC-2998 colon
# [6] = system: KM12 colon
SMILES,growth [1],growth [2],growth [3],growth [4],growth [5],growth [6]
COc1ccc(Cl)c([N+](=O)[O-])c1,104% (inactive),99.6% (inactive),103% (inactive),95.5% (inactive),104% (inactive),102% (inactive)
O=C(/C(=C/c1ccc([N+](=O)[O-])cc1)SCc1ccc(Cl)cc1)c1ccc(F)cc1,78.2% (inactive),49.2% (inactive),-9.4% (active),-11.9% (active),84.5% (inactive),23.3% (inactive)
COc1ccc2nc(-c3ccc(OC)c(OC)c3)cc(-c3nnc(SCC(=O)Nc4ccc(/C(C)=N\O)cc4)n3-c3ccccc3)c2c1,56.4% (inactive),84.9% (inactive),89.6% (inactive),–,101% (inactive),75.9% (inactive)
CC(=O)O[C@@H]1C[C@]2(C)[C@H]3[C@H](O)C[C@@H]4C5=CC(C)(C)CC[C@]5(C)CC[C@@]4(C)[C@]3(C)CC[C@H]2C(C)(C)[C@H]1O,102% (inactive),99.8% (inactive),98.7% (inactive),–,107% (inactive),105% (inactive)
FC(F)(F)c1ccc2c(Nc3cccc(C4CC(c5ccccc5)=NN4c4ccc(Cl)cc4)c3)ccnc2c1 (configuration not stated),55.7% (inactive),38% (inactive),-17.3% (active),11.5% (inactive),66.5% (inactive),15.5% (inactive)
COc1ccc2nc(-c3ccc(OC)c(OC)c3)cc(-c3nnc(SCC(=O)Nc4ccc(C(C)=O)cc4)o3)c2c1,102% (inactive),103% (inactive),103% (inactive),94.9% (inactive),111% (inactive),102% (inactive)
COc1ccc(-c2cc(-c3nnc(SCC(=O)Nc4ccc(/C(C)=N\O)cc4)o3)c3ccccc3n2)cc1,108% (inactive),110% (inactive),105% (inactive),96.1% (inactive),101% (inactive),101% (inactive)
COc1cc(NC(=O)COc2cc(C)nc3ccc(OC)cc23)cc(OC)c1,85.5% (inactive),100% (inactive),99.7% (inactive),86.8% (inactive),101% (inactive),96.8% (inactive)
S=c1ssnc1-c1cc2ccccc2o1,103% (inactive),57% (inactive),71.5% (inactive),65.5% (inactive),98.3% (inactive),81.6% (inactive)
